pPAFAH inh: inhibitors of human plasma PAF acetylhydrolase (pPAFAH); Q13093; recombinant pPAFAH, FP-rhodamine probe fluorescence polarization; inhibition, % at 3.39 µM; 330,000 tested, 1.5% active;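 active = inhibition above the mean inhibition across the screen plus 3 SD, cut at about 25% in these data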;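 note: inhibitors block binding of the rhodamine activity-based probe so polarization drops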
PAFAH1B2 inh: blocks human PAF acetylhydrolase 1b catalytic subunit 2 | inhibition, % at 3.39 µM | 340,000 tested, 1.2% active | P68402 | recombinant PAFAH1B2, FP-rhodamine activity probe, fluorescence polarization;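 active = inhibition above the mean of all tested compounds plus 3 SD, cut at about 24% in these data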
Target sequence (P68402 whole entry, looked up): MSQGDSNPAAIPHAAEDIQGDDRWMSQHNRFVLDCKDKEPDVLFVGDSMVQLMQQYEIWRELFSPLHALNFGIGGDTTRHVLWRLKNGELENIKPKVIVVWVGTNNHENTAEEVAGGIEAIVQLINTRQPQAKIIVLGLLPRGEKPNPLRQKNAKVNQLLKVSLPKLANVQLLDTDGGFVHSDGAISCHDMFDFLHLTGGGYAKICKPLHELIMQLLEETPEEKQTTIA
Fam108B counter: Fam108B inhibition, counter-screen for RBBP9 inhibitors; recombinant Fam108B, FP-Rh probe fluorescence polarization; inhibition, % at 9.51 µM; 300,000 tested, 0.33% active; AID 1947;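 active = inhibition above the screen mean inhibition plus 3 SD, computed separately per campaign, cut at about 18% in these data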;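 note: inhibitors lower polarization as less probe binds the enzyme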
PAFAH2 inh: PAFAH2 (human) inhibition; recombinant PAFAH2, FP-rhodamine activity probe, fluorescence polarization; 340,000 tested, 0.99% active; AID 492956; Q99487; inhibition, % at 3.39 µM;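 active = inhibition above the mean over all tested compounds plus 3 SD, cut at about 30% in these data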;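 note: inhibitors block probe labeling of enzyme so polarization drops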
PAFAH1B3 inh: inhibitors of human PAFAH1B3; 340,000 tested, 0.28% active; inhibition, % at 3.39 µM; Q15102; recombinant PAFAH1B3, FP-rhodamine probe, fluorescence polarization;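 active = inhibition above the screen-wide average of all tested compounds plus 3 SD, cut at about 25% in these data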
PME-1 primary: PME-1 (human) inhibition; Q9Y570; recombinant PME-1, FP-Rh probe fluorescence polarization; inhibition, % at 5.9 µM; 320,000 tested, 0.53% active; AID 2130;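 active = inhibition above the campaign mean of all compounds plus 3 SD, cut at about 26% in these data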;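 note: competitive labeling of PME-1 active site by serine hydrolase directed probe; inhibitors block probe labeling so polarization falls and inhibition rises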
Target sequence (Q9Y570 whole entry, looked up): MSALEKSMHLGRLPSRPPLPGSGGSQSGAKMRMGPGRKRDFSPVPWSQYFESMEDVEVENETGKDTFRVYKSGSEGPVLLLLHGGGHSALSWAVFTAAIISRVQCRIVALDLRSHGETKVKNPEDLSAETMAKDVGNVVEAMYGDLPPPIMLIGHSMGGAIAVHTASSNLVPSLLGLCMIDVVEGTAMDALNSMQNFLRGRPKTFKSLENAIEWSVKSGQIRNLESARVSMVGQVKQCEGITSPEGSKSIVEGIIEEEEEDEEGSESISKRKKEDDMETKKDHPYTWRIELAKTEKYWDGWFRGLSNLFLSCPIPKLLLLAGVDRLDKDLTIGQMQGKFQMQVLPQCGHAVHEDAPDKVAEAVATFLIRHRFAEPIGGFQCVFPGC
pPAFAH confirm: confirmation of human plasma PAF acetylhydrolase (pPAFAH) inhibitors | 2,300 tested, 72% active | recombinant pPAFAH, FP-Rh probe fluorescence polarization | shares compounds with pPAFAH inh | inhibition, % at 3.39 µM;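 active = mean inhibition of the triplicate above the hit cutoff set for the earlier primary screen, cut at about 25% in these data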
Of the large screens only hits and unclear results are named; the others gave an inactive call (follow-up assays come after a bar, where shown). In the library only some 2.9% were active in any assay of this set; here they are far more common.

COc1cccc(N=Nc2ccc(O)c3ncccc23)c1	pPAFAH inh 60 | pPAFAH confirm 25
COc1ccc(CNC(=O)c2ccncc2)cc1	none
Cc1cccc(N2CCN(C(=O)c3ccc(CS(=O)Cc4cccc(Cl)c4)o3)CC2)c1C (stereo unspecified)	pPAFAH inh 43 | pPAFAH confirm inactive
COc1ccc(OC)c(S(=O)(=O)N2CCC(NC(=O)c3ccccc3)CC2)c1	none
N#CC1=C(N)C2=C(N3CCCCC3)CCCC2C1(C#N)C#N (stereo unspecified)	pPAFAH inh 38, PAFAH1B2 inh 26, PAFAH2 inh 40, PAFAH1B3 inh 46 | pPAFAH confirm inactive
O=C(NC1CCCC1)C1=COCCO1	none
COCCN=C1Sc2nc3ccc(C)cc3cc2CN1Cc1ccco1	pPAFAH inh 64.1 | pPAFAH confirm 51.4
O=C(c1ccc(Cl)c(S(=O)(=O)N2CCc3ccccc32)c1)N1CCN(c2ccccc2O)CC1	pPAFAH inh 37 (no result: Fam108B counter, PME-1 primary) | pPAFAH confirm inactive
COc1cc(OC)c(C(=O)OCC(=O)N2CCN(S(=O)(=O)c3ccc(C)cc3C)CC2)cc1OC	none (no result: pPAFAH inh, Fam108B counter, PME-1 primary)
COc1ccc(-c2csc(Nc3ccc(S(=O)(=O)Nc4cc(C)on4)cc3)n2)cc1C	pPAFAH inh 39.9, PAFAH2 inh 37.3 | pPAFAH confirm 61.5
O=C(Nc1ccc(Cl)cc1)Nn1cnnc1	none (no result: pPAFAH inh, Fam108B counter, PME-1 primary)
COc1ccc(Cl)cc1Nc1nc(-c2sc(NC(=O)c3ccccc3)nc2C)cs1	none (no result: PAFAH1B2 inh, PAFAH2 inh, PAFAH1B3 inh)
CC(OC(=O)C1=COCCO1)C(=O)Nc1cc(S(=O)(=O)N2CCCCC2)ccc1Cl (stereo unspecified)	none
CCOc1ccc(NS(=O)(=O)c2ccc3[nH]c(=O)[nH]c3c2)cc1	none
COc1cc(/C=N/NC(=O)c2cc(C3CC3)[nH]n2)ccc1O	none
CCOC(=O)c1sc(SCc2ccccc2)c2c1CC(C)(C)CC2=O	none
COc1ccc(C=NNc2ccc(S(=O)(=O)Nc3ccccc3C(=O)O)cc2[N+](=O)[O-])c(OC)c1	pPAFAH inh 62.9, PAFAH1B2 inh 34.1, PAFAH2 inh 55.6, PAFAH1B3 inh 29.2 (no result: Fam108B counter, PME-1 primary) | pPAFAH confirm 90.9
COc1ccc(CNC(=O)COC(=O)CCCOc2ccc(Cl)cc2Cl)cc1	pPAFAH inh 35 | pPAFAH confirm inactive
O=C(c1ccccc1)c1nn(-c2ccccc2)c2nnc(Cc3ccccc3)c(=O)n12	pPAFAH inh 41 | pPAFAH confirm 30
N#CC1=C2N=C(N)c3ccccc3N2C2=C(C(=O)CCC2)C1c1ccc(F)cc1 (stereo unspecified)	none
Cc1cc(CSc2ccccc2)ccc1NC(=O)c1ccc(C)c([N+](=O)[O-])c1	none
COc1ccc(N2CCN(C(=O)c3ccc(CS(=O)Cc4ccc(Cl)cc4)o3)CC2)cc1 (stereo unspecified)	pPAFAH inh 36 | pPAFAH confirm 28
O=C(O)[C@H](Cc1ccccc1)NC(=O)C(c1ccccc1)(c1ccccc1)c1ccccc1	none
O=C(COC(=O)c1ccc(C(F)(F)F)cc1)Nc1cccc(S(=O)(=O)NC2=NCCCCC2)c1	none (no result: Fam108B counter, PME-1 primary)
COc1ccc(-c2[nH]ncc2N=Nc2ccccc2)cc1	pPAFAH inh 49 | pPAFAH confirm inactive
O=C(Cc1cccc(NC(=O)C2CCN(C(=O)C3CCCC3)CC2)c1)Nc1cccc(C(=O)N2CCCCC2)c1	none (no result: pPAFAH inh, Fam108B counter, PME-1 primary)
CN(CCCN1CCOCC1)Cc1cn(C)nc1-c1ccccc1F	none
Cc1cc(O)c(Oc2cc(C)cc(O)c2O)c(O)c1	pPAFAH inh 39.1 | pPAFAH confirm inactive
CCOc1ccc(C=NNc2ccc(S(=O)(=O)Nc3ccccc3C(=O)O)cc2[N+](=O)[O-])cc1	pPAFAH inh 56.6 (no result: Fam108B counter, PME-1 primary) | pPAFAH confirm 85.8
Cc1ccccc1N=Nc1ccc(O)c2ncccc12	pPAFAH inh 41 | pPAFAH confirm 36
Oc1cccc(/C=N/NC(=S)NCCN2CCOCC2)c1O	pPAFAH inh 40.9 | pPAFAH confirm inactive
Cc1ccc(NC(=O)CSc2nnc(-c3ccco3)c(-c3ccco3)n2)cc1	pPAFAH inh 47.6 | pPAFAH confirm 29.1
Cc1ccccc1NC(=O)Cc1nc(CN(C)CC(=O)Nc2cccc(F)c2)cs1	none (no result: Fam108B counter)
O=C(CCc1nc2sc3c(c2c(=O)[nH]1)CCCC3)NCCOc1ccccc1	none
Cc1c(C(=O)Nc2ccc(S(=O)(=O)N(C)C3CCN(C)CC3)cc2)oc2c(Cl)cccc12	none
O=C1CCCC2=C1C(c1ccc(O)c(O)c1)Nc1ccc3ccccc3c12 (stereo unspecified)	pPAFAH inh 36 | pPAFAH confirm 31
COc1cc2[nH]c3c(N4CCN(c5ccccn5)CC4)ncnc3c2cc1OC	pPAFAH inh 69.8 | pPAFAH confirm 57.6
Cc1ccc(-c2nnn(CC(=O)N(CC(=O)NC3CCCC3)c3ccccc3F)n2)o1	none (no result: pPAFAH inh, Fam108B counter, PME-1 primary)
CC(C)(C)OC(=O)N1CCC(c2c(C(=O)NCC3CCN(C4CCCC4)C3)cnn2-c2ccc(F)cc2)CC1 (stereo unspecified)	none
O=C(c1coc(=O)c(Br)c1)N1CCCc2ccccc21	pPAFAH inh 43.4 | pPAFAH confirm inactive
COc1cccc(N=Nc2ccc3cccnc3c2O)c1	pPAFAH inh 58 | pPAFAH confirm 33
O=C(Nc1ccc(NC(=O)c2ccccc2F)cn1)c1ccco1	none
Oc1ccc(-c2csc(-c3ccccc3)n2)cc1O	pPAFAH inh 45 | pPAFAH confirm 59
COc1cc(C(=S)N2CCN(c3ccccc3Cl)CC2)cc(O)c1O	pPAFAH inh 42 | pPAFAH confirm 64
O=C(CSCc1c(F)cccc1F)Nc1ccccc1	none
CCc1c(C)nc2ncnn2c1N1CCCC(C(=O)NCc2ccco2)C1 (stereo unspecified)	pPAFAH inh 57 | pPAFAH confirm inactive
O=C1N/C(=N\S(=O)(=O)c2ccccc2)S/C1=C\c1cc([N+](=O)[O-])ccc1O	pPAFAH inh 41, PAFAH1B2 inh 38, PAFAH2 inh 31, PAFAH1B3 inh 43 | pPAFAH confirm 49
O=C(Cc1cccs1)NCc1ccc(Cl)cc1Cl	none
CCCCn1c(NC(=O)c2ccco2)c(S(=O)(=O)c2ccc(C)cc2)c2nc3ccccc3nc21	none (no result: pPAFAH inh, Fam108B counter, PME-1 primary)
O=C(NCc1ccncc1)c1ccc(NS(=O)(=O)c2ccc(F)cc2)cc1	none (no result: Fam108B counter)
CCOc1ccccc1C(=O)NCC(=O)OCc1csc(CC(=O)Nc2ccc(C)cc2)n1	pPAFAH inh 36.7 (no result: Fam108B counter) | pPAFAH confirm inactive

High-throughput results deposited in PubChem by The Scripps Research Institute Molecular Screening Center.
